This is an account of results in PubChem BioAssay (Tox21).

A number with no mark means an inactive call. Records with an inconclusive call do not appear. Activity calls are given as the source filed them. Unless noted, calls follow the shape of the dose curve; as a rule, active = well fitted curve in the direction sought with a large enough effect in the repeat runs; inconclusive = weak or mixed curves; inactive = no such curve, though single readings can be large; an effect the other way counts as inactive or inconclusive.

Assay [1] in a line: qHTS assay to test for compound auto fluorescence at 535 nm (green) in HEK293 cells (AID 720680).
Assay [2] can be described thus: qHTS assay to test for compound auto fluorescence at 460 nm (blue) in HEK293 cell free culture (AID 720681). The method in brief:
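Blue fluorescence (Ex 405/Em 460 nm, triamterene-equivalent) was read immediately after pin transfer of compound or DMSO into medium (DMEM, 10% FBS) without cells.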
In general terms: In qHTS, concentration-response curves come from the screen itself.

Assay [3] is described as follows: qHTS assay to test for compound auto fluorescence at 535 nm (green) in HEK293 cell free culture (AID 720682). The method in brief: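 Each library compound, or DMSO control, is added by pintool to medium alone, comprising DMEM and 10% FBS. Emission at 535 nm following 485 nm excitation is quantified against fluorescein.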
The nature of assay [4]: qHTS assay to test for compound auto fluorescence at 590 nm (red) in HEK293 cell free culture (AID 720683). Put shortly: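 Red-channel autofluorescence of compounds in culture medium (DMEM, 10% FBS), no cells, measured at 540/590 nm. Rose Bengal sodium is the reference fluorophore for equivalence.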
The nature of assay [5]: qHTS assay to test for compound auto fluorescence at 590 nm (red) in HepG2 cell free culture (AID 720684). Put shortly: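 Cell-free; medium MEM + 10% FBS; compound or DMSO added by pintool; read Ex 540/Em 590 nm; Rose Bengal sodium as red reference fluorophore.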
Assay [6] can be described thus: qHTS assay to test for compound auto fluorescence at 460 nm (blue) in HepG2 cell free culture (AID 720685). Put shortly:
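Cell-free plates of MEM plus 10% FBS received 23 nL compound or DMSO vehicle; blue-channel (405/460 nm) intensity scored against triamterene as reference fluorophore.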

A short description of assay [7]: qHTS assay to test for compound auto fluorescence at 535 nm (green) in HepG2 cell free culture (AID 720686).
Assay [8] is described as follows: qHTS assay to test for compound auto fluorescence at 460 nm (blue) in HepG2 cells (AID 720687). Put shortly:
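Blue-channel autofluorescence (Ex/Em 405/460 nm, triamterene-equivalent) was measured after 1 hr compound exposure at 37 C, 5% CO2. Cells were HepG2, plated overnight at 37 C in MEM plus 10% FBS.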

Assay [9] addresses Glucocorticoid receptor (Homo sapiens) (UniProt P04150). Briefly: qHTS assay to identify small molecule agonists of the glucocorticoid receptor (GR) signaling pathway (AID 720691; active = well fitted activation curve with a large enough effect in the signal ratio in the repeat runs, not every such curve was filed as active; the % refers to the signal ratio). The method in brief: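 Cells: GR-bla HeLa, endogenous GR with stably integrated GRE-beta-lactamase reporter. Treatment 18 h, 37 C, compounds delivered in DMSO. Detection via LiveBLAzer B/G FRET substrate, 2 h RT, fluorescence intensity.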

Assay [10] has the same target. Put plainly: qHTS assay to identify small molecule antagonists of the glucocorticoid receptor (GR) signaling pathway (AID 720692; active = well fitted inhibition curve with a large enough effect in the signal ratio in the repeat runs, not every such curve was filed as active; the % refers to the signal ratio). The method in brief:
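Quantitative HTS in antagonist format: HeLa cells expressing endogenous GR and a stably integrated GRE-bla reporter, stimulated with 5 nM dexamethasone (final) alongside test compounds for 18 h.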

The nature of assay [11]: qHTS assay to identify small molecule antagonists of the glucocorticoid receptor (GR) signaling pathway - cell viability counter screen (AID 720693). Also: nearly all actives have a fitted effect of over 55% in size.
Assay [12] can be described thus: qHTS assay to identify small molecule antagonists of the androgen receptor (AR) signaling pathway - cell viability counter screen (AID 743033; also: nearly all actives have a fitted effect of over 45% in size).
A short description of assay [13]: qHTS assay to identify small molecule antagonists of the androgen receptor (AR) signaling pathway using the MDA cell line - cell viability counter screen (AID 743041; also: nearly all actives have a fitted effect of over 45% in size). The method in brief:
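Viability read by CellTiter-Fluor fluorescence in the same wells as the antagonist screen, added after 15.5 h of a 16 h, 37C exposure. Human breast carcinoma MDA-kb2 AR-luc cells, compounds co-dosed with agonist R1881.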

Assay [14] is described as follows: qHTS assay for identifying genotoxic compounds that show differential cytotoxicity against isogenic chicken DT40 cell lines with known DNA damage response pathways - wild type cell line (AID 743012). Also: nearly all actives have a fitted effect of over 60% in size. Put shortly: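 Luminescent ATP viability signal (CellTiter-Glo, 30 min RT) recorded after wild type DT40 cells were incubated with compounds for 40 h at 37 C/5% CO2.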

Assay [15] is described as follows: qHTS assay for identifying genotoxic compounds that show differential cytotoxicity against isogenic chicken DT40 cell lines with known DNA damage response pathways - Rev3 mutant cell line (AID 743014). Also: nearly all actives have a fitted effect of over 55% in size. Also: potency is read from the fitted curve at half-maximal effect.
Assay [16] in a line: qHTS assay for identifying genotoxic compounds that show differential cytotoxicity against isogenic chicken DT40 cell lines with known DNA damage response pathways - Rad54/Ku70 mutant cell line (AID 743015). Also: nearly all actives have a fitted effect of over 60% in size.

Sequence of Glucocorticoid receptor (Homo sapiens) (P04150 whole entry, looked up): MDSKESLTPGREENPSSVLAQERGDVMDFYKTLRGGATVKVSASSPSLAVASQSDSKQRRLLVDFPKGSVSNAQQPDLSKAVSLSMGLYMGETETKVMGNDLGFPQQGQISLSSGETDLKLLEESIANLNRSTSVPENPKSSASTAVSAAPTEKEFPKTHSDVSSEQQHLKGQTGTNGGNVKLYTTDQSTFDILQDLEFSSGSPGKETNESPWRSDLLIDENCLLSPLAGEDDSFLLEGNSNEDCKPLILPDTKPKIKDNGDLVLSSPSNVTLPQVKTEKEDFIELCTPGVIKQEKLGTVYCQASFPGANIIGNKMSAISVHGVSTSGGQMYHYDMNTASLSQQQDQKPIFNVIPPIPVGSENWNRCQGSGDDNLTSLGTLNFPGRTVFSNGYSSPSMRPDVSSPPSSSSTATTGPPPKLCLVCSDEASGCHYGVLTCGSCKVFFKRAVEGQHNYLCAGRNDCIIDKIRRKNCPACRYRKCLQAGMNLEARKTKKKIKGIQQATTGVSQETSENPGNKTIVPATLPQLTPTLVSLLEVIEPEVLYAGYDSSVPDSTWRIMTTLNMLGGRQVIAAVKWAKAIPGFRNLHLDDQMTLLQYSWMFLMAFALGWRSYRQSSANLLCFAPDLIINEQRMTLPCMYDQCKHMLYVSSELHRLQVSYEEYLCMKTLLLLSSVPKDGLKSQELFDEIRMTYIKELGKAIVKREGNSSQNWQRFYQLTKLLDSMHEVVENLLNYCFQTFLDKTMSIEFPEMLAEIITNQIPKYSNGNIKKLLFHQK

`COP(=S)(OC)Oc1c(Cl)cc(C)cc1Cl`: the call in [1], in [2], in assay [3], in assay [4], in [5] and in assay [6] was inactive. In addition, the compound was called inactive in assay [7], in [8] and in assay [9]. The Potency entry in [10], in [11], in [12] and in assay [13] was “inactive” each time.

Regarding `O=[N+]([O-])c1ccc(CBr)cc1`, the outcome in assay [1], in assay [2], in assay [3], in assay [4], in [5] and in [6] was inactive. For the same compound, the outcome in [7], in [8] and in assay [9] was inactive. Further, the Potency result in assay [11], in assay [14], in assay [15], in assay [16], in assay [12] and in assay [13] was “inactive” in each case.

For `COc1cc(OC)nc(NC(=O)NS(=O)(=O)c2ncccc2OCC(F)(F)F)n1`, the call in assay [1], in [2], in [3], in [4], in assay [5] and in assay [6] was inactive. For the same compound, the call in assay [7], in assay [8] and in [9] was inactive. Further, the Potency result in assay [11], in [14], in assay [15], in assay [16] and in [13] was “inactive” throughout.

Regarding `CCOP(=S)(OCC)Oc1nc(Cl)n(C(C)C)n1`, the outcome in assay [1], in [2], in assay [3], in assay [4], in [5] and in assay [6] was inactive. The result in assay [7], in assay [8] and in assay [9] was inactive. The Potency result in [10], in [11], in [12] and in assay [13] was “inactive” in each case. The Potency in assay [15] was 68.6 µM (active).

Turning to `O=C(O)C(Br)CBr` (stereo not given), the outcome in assay [1], in assay [2], in assay [3], in assay [4], in assay [5] and in assay [6] was inactive. Besides, the call in assay [7], in [8] and in assay [9] was inactive. For the same compound, the Potency entry in assay [10], in [11], in assay [16] and in [13] was “inactive” in each case.

In the case of `CCC#N`, the result in assay [1], in [2], in assay [3], in assay [4], in [5] and in assay [6] was inactive. Further, the outcome in assay [7], in assay [8] and in [9] was inactive. For the same compound, the Potency entry in [11], in assay [14], in [15], in assay [16] and in [13] was “inactive” throughout.

For `CNCC(=O)c1ccc(O)c(O)c1`, the compound was called inactive in [1], in assay [2], in [3], in assay [4], in [5] and in assay [6]. For the same compound, the compound was classed as inactive in assay [7], in assay [8] and in [9]. Further, the Potency result in assay [11], in assay [14], in assay [15], in assay [16], in [12] and in assay [13] was “inactive” each time.

On to `Cc1cc(C)nc(Nc2ccccc2)n1`, for which the call in assay [1], in assay [2], in assay [3], in [4], in assay [5] and in assay [6] was inactive. Further, the result in [7], in [8] and in assay [9] was inactive. Besides, the Potency entry in [10], in assay [11], in [12] and in assay [13] was “inactive” throughout.

On to `CCCSC(=O)Cl`, for which the compound was called inactive in [1], in [2], in assay [3], in [4], in assay [5] and in assay [6]. For the same compound, the compound was called inactive in assay [7], in [8] and in assay [9]. Moreover, the Potency entry in assay [10], in assay [11], in assay [15], in assay [12] and in [13] was “inactive” throughout.
